Calls of active or inactive are those of the source. Calls follow the shape of the dose curve; as a rule, active = well fitted curve in the direction sought with a large enough effect; inactive = no such curve, though single readings can be large or run the other way.

Epidermal growth factor receptor (Homo sapiens), sequence (P00533 whole entry L858R, looked up): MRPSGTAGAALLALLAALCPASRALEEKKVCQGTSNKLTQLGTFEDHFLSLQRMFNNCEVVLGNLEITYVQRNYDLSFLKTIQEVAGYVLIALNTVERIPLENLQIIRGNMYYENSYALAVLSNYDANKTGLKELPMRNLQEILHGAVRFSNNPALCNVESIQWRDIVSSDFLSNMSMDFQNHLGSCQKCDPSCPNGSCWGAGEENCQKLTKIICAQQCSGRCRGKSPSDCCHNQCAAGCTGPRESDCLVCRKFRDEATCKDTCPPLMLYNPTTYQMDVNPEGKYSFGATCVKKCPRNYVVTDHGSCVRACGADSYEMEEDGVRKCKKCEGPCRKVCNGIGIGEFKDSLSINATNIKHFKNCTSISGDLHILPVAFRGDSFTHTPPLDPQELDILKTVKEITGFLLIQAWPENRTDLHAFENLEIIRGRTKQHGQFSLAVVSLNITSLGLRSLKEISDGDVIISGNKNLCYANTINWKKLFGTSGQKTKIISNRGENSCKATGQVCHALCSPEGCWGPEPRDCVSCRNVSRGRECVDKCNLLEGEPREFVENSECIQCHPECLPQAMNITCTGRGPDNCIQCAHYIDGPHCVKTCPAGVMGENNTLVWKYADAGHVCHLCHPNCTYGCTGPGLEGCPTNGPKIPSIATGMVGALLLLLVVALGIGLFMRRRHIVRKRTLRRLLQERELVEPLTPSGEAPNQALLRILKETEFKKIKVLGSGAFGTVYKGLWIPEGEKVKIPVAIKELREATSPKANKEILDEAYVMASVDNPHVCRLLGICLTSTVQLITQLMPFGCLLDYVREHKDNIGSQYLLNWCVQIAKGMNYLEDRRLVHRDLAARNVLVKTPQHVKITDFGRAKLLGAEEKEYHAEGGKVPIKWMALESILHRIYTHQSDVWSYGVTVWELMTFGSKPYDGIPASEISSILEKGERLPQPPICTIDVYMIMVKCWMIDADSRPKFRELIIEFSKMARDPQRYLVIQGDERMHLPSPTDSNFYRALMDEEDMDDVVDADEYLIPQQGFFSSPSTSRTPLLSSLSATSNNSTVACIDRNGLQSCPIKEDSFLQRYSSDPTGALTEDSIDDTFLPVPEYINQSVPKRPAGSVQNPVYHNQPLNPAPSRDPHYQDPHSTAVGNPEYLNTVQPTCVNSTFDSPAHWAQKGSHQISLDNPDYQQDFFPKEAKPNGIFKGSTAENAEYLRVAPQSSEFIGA

The assay has as its target Epidermal growth factor receptor (Homo sapiens) (UniProt P00533). Kind of assay: Assay for Inhibitors of the ERK Signaling Pathway using a Homogeneous Screening Assay: EGFR L858R Kinase Inhibition. The settings on record: EGFR L858R kinase biochemical inhibition assay; series mostly up to 65.8 µM. The text has this: qHTS Assay for Inhibitors of the ERK Signaling Pathway using a Homogeneous Screening Assay
NIH Chemical Genomics Center [NCGC]
NIH Molecular Libraries Screening Centers Network [MLSCN]
Assay Submitter (PI): Dr. Wei Zheng, NCGC/NIH
The Ras/extracellular-signal-regulated kinase (ERK) mitogen activated protein (MAP) kinase signaling pathway (ERK1/2 cascade) plays is a key role in transmitting signals from the cell surface to the nucleus (Nishida and Gotoh 1993; Chang and Karin, 2001). The cascade is initiated by the small G-protein Ras, which recruits Raf […], where activation occurs. Alternatively, this pathway can be activated by elevating intracellular cAMP.
Activation of the ERK pathway is essential in increased cell division and cell survival. Sustained and constitutive activation of the ERK pathway, however, has been linked to uncontrolled cell proliferation, increased cell survival, and tumor progression. Thus, the ERK has been as an attractive target for cancer chemotherapy in the past few years (Sebolt-Leopold and Herrera, 2004). Given its physiological and pathological importance, assessment of ERK phosphorylation has been broadly performed in both basic research and drug discovery. Most assays for the measurement of ERK phosphorylation use the antibody-based detection methods, such as western blot and ELISA. These assays require multiple reagent additions with cell wash steps and are not suitable for high-throughput screening.
The current cell-based ERK phosphorylation assay was performed using AlphaScreen platform. AlphaScreen is a two bead-based proximity-dependent chemical energy transfer luminescent assay platform. The assay reagents (ERK SureFire(TM) kit) were supplied from TGR BioSciences (Australia). […]
The HTRF kinase assay (components supplied as kit by Cisbio) was chosen for the EGFR and EGFR mutant enzyme assays that applied the time resolved fluorescence resonance energy transfer (TR-FRET) principle. […]
Turning to `CCn1nc(-c2ccccc2)nc2c(=O)n(C)c(=O)nc1-2`, the call was inactive.
As to `Cc1nc2c(=O)n(C)c(=O)nc-2n(C)n1`, the molecule was classed as inactive.
On to `CN1CCN(c2cccc3c2C(=O)c2ccccc2C3=O)CC1`, for which the molecule was called inactive.

For the origin of these results see PubChem BioAssay AID1727 (National Center for Advancing Translational Sciences (NCATS), 2009).
